From PubChem BioAssay (EPA / NIEHS) come the findings set out here.

The structures appear in SMILES notation. Values joined by “and” are separate entries in the source; they are usually repeats but may differ in a detail not shown here. Equal entries are not always repeated. Active and inactive are the calls of the source. The calls were made as follows: active = hit-call score of the fitted dose curve at least 0.9, where 1 is the maximum; inactive = score below 0.9.

The assay can be described thus: BSK_LPS_PGE2: BioMAP Diversity Plus: LPS Assay for Prostaglandin E2 (PGE2) Biomarker Activity (AID 2283082).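 As to AC50: secreted prostaglandin E2 measured by ELISA in LPS-stimulated co-culture.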 Conditions: primary human HUVEC with PBMC; actives raise or lower the signal. In a few lines: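 Primary human endothelial cells and blood mononuclear cells, co-cultured with LPS, receive test chemical; PGE2 ELISA follows at 24 h, with SRB-stained parallel cultures flagging cytotoxicity.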
With `O=c1c2ccccc2oc2ccccc12`, the outcome was inactive.

For the molecule `COCc1c(C(C)C)nc(C(C)C)c(/C=C/[C@@H](O)C[C@@H](O)CC(=O)O)c1-c1ccc(F)cc1`, the outcome was inactive.

Take `O=Nc1ccc(O)cc1`: the outcome was inactive.

As to `N#[N+]c1ccc2c(S(=O)(=O)[O-])cccc2c1O`, the result was inactive.

With `C#CC1(O)CC[C@H]2[C@@H]3CCC4=CCCC[C@@H]4[C@H]3CC[C@@]21C` (some centres not stated), the result was inactive.

For the molecule `O=C(Cl)c1cc(C(=O)Cl)cc(C(=O)Cl)c1`, the result was inactive.

As to `CC(C)C(=O)C(C)C`, the result was inactive.

Regarding `C=CC(=O)OCC(Br)CBr` (configuration not stated), the result was inactive.

Broadly, the AC50 is the concentration at which the activity in the assay is half-maximal. Regarding `CCOC(=O)c1ccccc1C(=C1C=C(Br)C(=O)C(Br)=C1)c1cc(Br)c(O)c(Br)c1`, the concentration at half-maximal activity (AC50) was 19.1 µM (active) and 19 µM (active).

With `c1ccc2c(c1)ccc1ncccc12`, the result was inactive.

`CCCCC(CC)COC(=O)c1ccccc1O` (configuration not stated): the result was inactive.

On to `CCCCCCCCCCCCCCCC[N+](C)(C)CC`, for which the result was inactive.

`COc1ccc2nc(N)sc2c1`: the result was inactive.

Take `CC(C)(c1cc(Br)c(OCCO)c(Br)c1)c1cc(Br)c(OCCO)c(Br)c1`: the AC50 was 121 nM (active).

As to `CCCCC/C=C\C/C=C\CCCCCCCC(=O)OC`, the outcome was inactive.

Take `Nc1ccc(N)c(Cl)c1`: the half-maximal activity concentration (AC50) was 20 µM (active) and 13 µM (active).

As to `CC1OC1C1CCC2(C)OC2C1` (configuration not stated), the outcome was inactive.

Turning to `C=C[Si](OC(C)=O)(OC(C)=O)OC(C)=O`, the outcome was inactive.

As for `S=C(NC1CCCCC1)NC1CCCCC1`, the result was inactive.

With `C/C=C\C/C=C/CCCCCCCCOC(C)=O`, the concentration at half-maximal activity (AC50) was 35500 nM (active).

`CCCCC(CC)COCC1CO1` (configuration not stated): the result was inactive.

In the case of `CCO[Si](CCCN=C=O)(OCC)OCC`, the result was inactive.
